The source of these data is paper PMC7862700, “An all-to-all approach to the identification of sequence-specific readers for epigenetic DNA modifications on cytosine”.

Assay in all cases: DAPPL (digital affinity profiling via proximity ligation, sequencing); 10 mM Tris-HCl pH 7.5, 50 mM NaCl, 1 mM DTT, 4% glycerol, room temperature, 30 min; GST-TFs on glutathione beads, 16-mer random dsDNA library, 0.1% formaldehyde crosslink after washing; high values mean tight binding
The target in one assay is T1, FLI1 (Homo sapiens, UniProt Q01543 1-452).
T1 sequence: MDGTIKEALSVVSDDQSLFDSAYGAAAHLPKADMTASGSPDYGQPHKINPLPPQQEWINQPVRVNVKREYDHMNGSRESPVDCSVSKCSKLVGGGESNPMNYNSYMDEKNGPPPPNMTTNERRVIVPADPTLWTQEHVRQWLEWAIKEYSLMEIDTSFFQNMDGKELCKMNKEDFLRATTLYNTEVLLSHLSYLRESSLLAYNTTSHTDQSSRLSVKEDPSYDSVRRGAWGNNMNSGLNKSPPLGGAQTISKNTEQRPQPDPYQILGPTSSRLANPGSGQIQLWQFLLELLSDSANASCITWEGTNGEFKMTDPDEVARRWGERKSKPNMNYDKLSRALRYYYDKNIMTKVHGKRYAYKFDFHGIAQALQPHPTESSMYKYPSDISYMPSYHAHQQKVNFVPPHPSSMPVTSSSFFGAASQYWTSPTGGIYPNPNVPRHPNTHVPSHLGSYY
As to conditions: protein: recombinant; tags: N-terminal GST; dsDNA, one strand shown. A digest of the protocol:
(§1)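 The binding signal reported is, for every hexamer, its read frequency for a factor over its read frequency for the tag-only sample. Reads came from pools of yeast-expressed, GST-fused human transcription factors on glutathione beads, barcoded with DNA and mixed with that sample, which were incubated with 200 nmole of a random double-stranded 16-mer DNA library in Tris/NaCl/DTT/glycerol buffer at room temperature for 30 min. After washing, the pools were crosslinked with 0.1% formaldehyde, proximity-ligated with BsaI/T4 ligase for 1 h at 37 °C, PCR-amplified and sequenced on an Illumina NextSeq500.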

The target of a further assay is T2, ELK1 (Homo sapiens, UniProt P19419 1-428).
T2 sequence: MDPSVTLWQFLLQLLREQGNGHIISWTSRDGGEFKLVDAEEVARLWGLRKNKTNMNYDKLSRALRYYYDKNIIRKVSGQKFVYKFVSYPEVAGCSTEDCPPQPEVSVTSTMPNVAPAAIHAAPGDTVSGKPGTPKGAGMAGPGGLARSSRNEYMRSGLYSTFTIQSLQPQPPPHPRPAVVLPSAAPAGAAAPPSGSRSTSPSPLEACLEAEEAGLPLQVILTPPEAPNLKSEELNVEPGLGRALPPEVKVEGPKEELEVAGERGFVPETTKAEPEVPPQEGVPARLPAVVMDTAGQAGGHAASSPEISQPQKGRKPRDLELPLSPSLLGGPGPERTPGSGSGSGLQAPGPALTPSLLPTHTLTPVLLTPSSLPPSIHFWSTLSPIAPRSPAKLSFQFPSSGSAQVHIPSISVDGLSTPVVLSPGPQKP
As to conditions: protein: recombinant; tags: N-terminal GST; dsDNA, one strand shown. A digest of the protocol:
as §1

A further assay addresses T3, GABPA (Homo sapiens, UniProt Q06546 1-454).
T3 sequence: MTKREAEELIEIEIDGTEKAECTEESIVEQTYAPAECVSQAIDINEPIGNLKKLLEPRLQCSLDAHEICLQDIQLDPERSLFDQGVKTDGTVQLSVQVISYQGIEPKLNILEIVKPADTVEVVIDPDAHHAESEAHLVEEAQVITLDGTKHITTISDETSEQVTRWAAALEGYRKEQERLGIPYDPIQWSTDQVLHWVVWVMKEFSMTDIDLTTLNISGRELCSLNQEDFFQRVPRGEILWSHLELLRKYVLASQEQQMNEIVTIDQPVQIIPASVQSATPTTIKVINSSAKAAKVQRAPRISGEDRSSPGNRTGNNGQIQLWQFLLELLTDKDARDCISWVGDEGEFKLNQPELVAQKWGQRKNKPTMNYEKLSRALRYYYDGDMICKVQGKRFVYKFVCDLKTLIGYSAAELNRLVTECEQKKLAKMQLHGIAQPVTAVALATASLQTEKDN
As to conditions: protein: recombinant; tags: N-terminal GST; dsDNA, one strand shown. In a few lines: as §1

A further assay concerns the target T4, ERG (Homo sapiens, UniProt P11308 1-479).
T4 sequence: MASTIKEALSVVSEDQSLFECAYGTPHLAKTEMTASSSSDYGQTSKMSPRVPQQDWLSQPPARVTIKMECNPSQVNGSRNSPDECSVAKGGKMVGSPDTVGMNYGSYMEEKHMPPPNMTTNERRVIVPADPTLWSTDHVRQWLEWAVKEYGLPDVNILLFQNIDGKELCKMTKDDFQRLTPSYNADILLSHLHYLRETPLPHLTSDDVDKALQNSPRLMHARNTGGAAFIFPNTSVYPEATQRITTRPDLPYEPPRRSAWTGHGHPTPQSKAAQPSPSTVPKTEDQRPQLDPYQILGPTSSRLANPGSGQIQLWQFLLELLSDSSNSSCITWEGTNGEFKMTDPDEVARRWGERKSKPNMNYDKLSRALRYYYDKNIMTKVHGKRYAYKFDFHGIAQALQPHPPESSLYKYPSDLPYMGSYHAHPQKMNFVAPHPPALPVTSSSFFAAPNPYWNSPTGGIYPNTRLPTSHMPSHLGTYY
The note with it: protein: recombinant; tags: N-terminal GST; dsDNA, one strand shown. In a few lines: as §1

A further assay concerns the target ELF1 (Homo sapiens, UniProt P32519 1-619). The note with it: protein: recombinant; tags: N-terminal GST; dsDNA, one strand shown. A digest of the protocol:
as §1

For another assay, the target named is T5, EHF (Homo sapiens, UniProt Q9NZC4 1-300).
T5 sequence: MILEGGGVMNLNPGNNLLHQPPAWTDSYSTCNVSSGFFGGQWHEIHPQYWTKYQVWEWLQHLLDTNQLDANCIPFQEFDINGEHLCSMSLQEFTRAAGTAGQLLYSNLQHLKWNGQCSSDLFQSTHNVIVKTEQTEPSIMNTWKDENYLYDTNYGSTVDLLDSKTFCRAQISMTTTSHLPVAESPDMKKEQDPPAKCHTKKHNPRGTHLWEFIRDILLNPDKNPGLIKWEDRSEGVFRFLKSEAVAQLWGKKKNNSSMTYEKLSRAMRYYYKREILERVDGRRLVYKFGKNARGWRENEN
The note with it: protein: recombinant; tags: N-terminal GST; dsDNA, one strand shown. In a few lines:
as §1

The target in a further assay is SPI1 (Homo sapiens, UniProt P17947 1-270). As to conditions: protein: recombinant; tags: N-terminal GST; dsDNA, one strand shown. In a few lines:
as §1

A further assay concerns the target SPIB (Homo sapiens, UniProt Q01892 1-262). The note with it: protein: recombinant; tags: N-terminal GST; dsDNA, one strand shown. A digest of the protocol:
as §1

The target of the next assay is T6, ELK3 (Homo sapiens, UniProt P41970 1-407).
T6 sequence: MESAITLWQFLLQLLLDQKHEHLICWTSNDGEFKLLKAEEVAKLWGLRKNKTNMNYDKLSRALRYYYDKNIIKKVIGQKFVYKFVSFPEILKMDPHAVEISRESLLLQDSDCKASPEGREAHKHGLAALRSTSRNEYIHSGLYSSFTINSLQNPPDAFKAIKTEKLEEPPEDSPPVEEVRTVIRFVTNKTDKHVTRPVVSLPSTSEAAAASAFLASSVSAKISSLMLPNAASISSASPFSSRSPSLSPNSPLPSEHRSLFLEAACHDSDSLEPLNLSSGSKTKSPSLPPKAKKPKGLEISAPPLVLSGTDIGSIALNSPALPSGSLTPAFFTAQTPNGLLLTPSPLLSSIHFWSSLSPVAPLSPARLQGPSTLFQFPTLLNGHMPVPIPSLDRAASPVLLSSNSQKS
As to conditions: protein: recombinant; tags: N-terminal GST; dsDNA, one strand shown. A digest of the protocol: as §1

The next assay addresses T7, FEV (Homo sapiens, UniProt Q99581 1-238).
T7 sequence: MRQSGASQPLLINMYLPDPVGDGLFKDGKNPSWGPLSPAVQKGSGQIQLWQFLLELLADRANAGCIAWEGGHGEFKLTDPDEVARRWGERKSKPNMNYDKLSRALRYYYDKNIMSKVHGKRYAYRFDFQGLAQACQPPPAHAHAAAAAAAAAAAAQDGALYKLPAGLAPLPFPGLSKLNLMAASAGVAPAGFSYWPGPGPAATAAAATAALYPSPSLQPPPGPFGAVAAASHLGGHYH
The note with it: protein: recombinant; tags: N-terminal GST; dsDNA, one strand shown. In a few lines:
as §1

A further assay addresses ETV5 (Homo sapiens, UniProt P41161 1-510). As to conditions: protein: recombinant; tags: N-terminal GST; dsDNA, one strand shown. In a few lines:
as §1

The target in the next assay is HSF1 (Homo sapiens, UniProt Q00613 1-529). As to conditions: protein: recombinant; tags: N-terminal GST; chain copies: 3; dsDNA, one strand shown. A digest of the protocol: as §1
Chain of HSF1 (Q00613 whole entry): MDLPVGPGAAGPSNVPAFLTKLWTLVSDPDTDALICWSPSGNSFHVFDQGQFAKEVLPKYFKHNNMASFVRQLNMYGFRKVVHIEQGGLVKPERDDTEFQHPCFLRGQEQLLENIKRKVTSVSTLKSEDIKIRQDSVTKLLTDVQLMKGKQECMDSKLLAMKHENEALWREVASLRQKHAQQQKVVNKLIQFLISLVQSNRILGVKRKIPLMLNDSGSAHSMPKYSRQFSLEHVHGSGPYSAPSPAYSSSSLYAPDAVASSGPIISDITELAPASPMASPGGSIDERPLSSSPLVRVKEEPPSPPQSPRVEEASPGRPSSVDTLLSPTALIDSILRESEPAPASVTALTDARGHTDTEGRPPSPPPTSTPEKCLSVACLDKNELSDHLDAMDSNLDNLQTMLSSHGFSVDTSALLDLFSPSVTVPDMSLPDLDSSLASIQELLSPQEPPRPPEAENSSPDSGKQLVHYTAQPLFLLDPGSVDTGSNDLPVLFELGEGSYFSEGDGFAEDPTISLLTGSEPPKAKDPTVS
The next assay has as its target T8, SPIC (Homo sapiens, UniProt Q8N5J4 1-248).
T8 sequence: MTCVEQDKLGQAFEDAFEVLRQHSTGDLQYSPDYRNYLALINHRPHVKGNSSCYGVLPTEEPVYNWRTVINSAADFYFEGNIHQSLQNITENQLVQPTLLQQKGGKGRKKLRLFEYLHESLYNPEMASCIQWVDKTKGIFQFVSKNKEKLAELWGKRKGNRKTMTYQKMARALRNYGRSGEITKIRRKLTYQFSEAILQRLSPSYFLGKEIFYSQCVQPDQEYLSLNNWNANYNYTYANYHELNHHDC
As to conditions: protein: recombinant; tags: N-terminal GST; dsDNA, one strand shown. In a few lines:
as §1

A further assay addresses ELF4 (Homo sapiens, UniProt Q99607 1-663). The note with it: protein: recombinant; tags: N-terminal GST; dsDNA, one strand shown. In a few lines: as §1
Another assay deals with T9, ELK4 (Homo sapiens, UniProt P28324-2 1-405).
T9 sequence: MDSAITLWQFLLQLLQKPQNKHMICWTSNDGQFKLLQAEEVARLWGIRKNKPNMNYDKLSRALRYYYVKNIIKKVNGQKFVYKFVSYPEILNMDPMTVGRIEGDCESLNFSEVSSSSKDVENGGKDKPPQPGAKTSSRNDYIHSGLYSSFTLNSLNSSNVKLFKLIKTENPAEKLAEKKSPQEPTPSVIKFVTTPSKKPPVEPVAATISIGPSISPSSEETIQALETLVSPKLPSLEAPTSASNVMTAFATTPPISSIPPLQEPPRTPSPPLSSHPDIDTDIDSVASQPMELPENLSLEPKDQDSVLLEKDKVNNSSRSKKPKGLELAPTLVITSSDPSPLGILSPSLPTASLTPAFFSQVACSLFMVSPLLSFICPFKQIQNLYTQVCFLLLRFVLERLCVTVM
The note with it: protein: recombinant; tags: N-terminal GST; dsDNA, one strand shown. A digest of the protocol: as §1

Another assay deals with T10, ETV2 (Homo sapiens, UniProt O00321 1-342).
T10 sequence: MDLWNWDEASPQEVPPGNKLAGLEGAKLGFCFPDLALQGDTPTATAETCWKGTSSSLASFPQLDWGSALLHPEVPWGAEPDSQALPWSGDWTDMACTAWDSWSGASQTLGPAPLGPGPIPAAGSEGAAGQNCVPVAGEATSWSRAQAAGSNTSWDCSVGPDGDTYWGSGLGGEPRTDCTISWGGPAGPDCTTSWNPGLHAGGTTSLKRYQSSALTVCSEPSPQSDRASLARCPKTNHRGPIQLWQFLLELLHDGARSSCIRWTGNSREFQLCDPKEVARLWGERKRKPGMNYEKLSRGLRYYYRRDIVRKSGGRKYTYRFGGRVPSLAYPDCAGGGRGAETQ
The note with it: protein: recombinant; tags: N-terminal GST; dsDNA, one strand shown. In a few lines:
as §1

The target of a further assay is T11, ELF3 (Homo sapiens, UniProt P78545 1-371).
T11 sequence: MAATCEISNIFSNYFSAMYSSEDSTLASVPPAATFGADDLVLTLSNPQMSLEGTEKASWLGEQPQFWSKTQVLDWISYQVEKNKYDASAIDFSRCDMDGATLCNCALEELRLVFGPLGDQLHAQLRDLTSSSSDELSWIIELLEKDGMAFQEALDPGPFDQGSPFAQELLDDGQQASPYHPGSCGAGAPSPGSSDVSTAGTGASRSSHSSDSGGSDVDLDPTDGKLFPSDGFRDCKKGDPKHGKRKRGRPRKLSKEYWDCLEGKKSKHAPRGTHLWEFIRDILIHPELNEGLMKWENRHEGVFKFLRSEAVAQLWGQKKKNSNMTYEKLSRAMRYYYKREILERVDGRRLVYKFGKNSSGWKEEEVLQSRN
The note with it: protein: recombinant; tags: N-terminal GST; dsDNA, one strand shown. A digest of the protocol:
as §1

For another assay, the target named is CRX (Homo sapiens, UniProt O43186 1-299). The note with it: protein: recombinant; tags: N-terminal GST; dsDNA, one strand shown. In a few lines: as §1
Chain of CRX (O43186 whole entry): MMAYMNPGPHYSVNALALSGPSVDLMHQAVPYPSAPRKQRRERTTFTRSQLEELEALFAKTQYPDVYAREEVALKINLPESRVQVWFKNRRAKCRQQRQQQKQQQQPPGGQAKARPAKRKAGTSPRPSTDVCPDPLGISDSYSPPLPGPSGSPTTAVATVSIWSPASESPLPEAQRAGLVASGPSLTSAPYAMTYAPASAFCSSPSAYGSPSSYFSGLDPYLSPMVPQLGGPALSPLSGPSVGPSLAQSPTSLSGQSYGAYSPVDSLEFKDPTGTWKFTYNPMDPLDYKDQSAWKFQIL
In another assay the target is ETV1 (Homo sapiens, UniProt P50549 1-477). As to conditions: protein: recombinant; tags: N-terminal GST; dsDNA, one strand shown. In a few lines: as §1
Chain of ETV1 (P50549 whole entry): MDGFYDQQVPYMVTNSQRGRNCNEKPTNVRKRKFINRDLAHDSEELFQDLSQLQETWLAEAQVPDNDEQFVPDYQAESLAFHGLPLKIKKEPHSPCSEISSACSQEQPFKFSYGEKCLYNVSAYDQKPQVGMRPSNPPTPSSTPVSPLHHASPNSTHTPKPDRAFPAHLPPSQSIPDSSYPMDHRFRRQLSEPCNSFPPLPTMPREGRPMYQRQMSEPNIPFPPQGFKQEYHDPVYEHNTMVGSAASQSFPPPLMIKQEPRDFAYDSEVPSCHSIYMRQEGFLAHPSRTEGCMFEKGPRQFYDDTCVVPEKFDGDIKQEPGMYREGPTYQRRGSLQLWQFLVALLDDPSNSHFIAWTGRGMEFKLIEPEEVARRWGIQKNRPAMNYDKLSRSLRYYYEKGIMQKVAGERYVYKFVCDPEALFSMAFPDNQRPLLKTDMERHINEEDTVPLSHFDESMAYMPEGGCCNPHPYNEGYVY

Chain of SPIB (Q01892 whole entry): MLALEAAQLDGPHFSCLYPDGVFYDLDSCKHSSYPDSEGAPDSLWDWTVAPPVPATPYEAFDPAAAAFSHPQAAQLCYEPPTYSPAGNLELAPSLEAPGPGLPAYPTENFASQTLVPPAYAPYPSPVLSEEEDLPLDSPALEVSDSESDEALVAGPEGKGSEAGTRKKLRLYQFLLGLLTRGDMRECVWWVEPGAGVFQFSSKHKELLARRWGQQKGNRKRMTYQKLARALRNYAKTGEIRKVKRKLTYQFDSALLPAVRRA
Chain of ELF4 (Q99607 whole entry): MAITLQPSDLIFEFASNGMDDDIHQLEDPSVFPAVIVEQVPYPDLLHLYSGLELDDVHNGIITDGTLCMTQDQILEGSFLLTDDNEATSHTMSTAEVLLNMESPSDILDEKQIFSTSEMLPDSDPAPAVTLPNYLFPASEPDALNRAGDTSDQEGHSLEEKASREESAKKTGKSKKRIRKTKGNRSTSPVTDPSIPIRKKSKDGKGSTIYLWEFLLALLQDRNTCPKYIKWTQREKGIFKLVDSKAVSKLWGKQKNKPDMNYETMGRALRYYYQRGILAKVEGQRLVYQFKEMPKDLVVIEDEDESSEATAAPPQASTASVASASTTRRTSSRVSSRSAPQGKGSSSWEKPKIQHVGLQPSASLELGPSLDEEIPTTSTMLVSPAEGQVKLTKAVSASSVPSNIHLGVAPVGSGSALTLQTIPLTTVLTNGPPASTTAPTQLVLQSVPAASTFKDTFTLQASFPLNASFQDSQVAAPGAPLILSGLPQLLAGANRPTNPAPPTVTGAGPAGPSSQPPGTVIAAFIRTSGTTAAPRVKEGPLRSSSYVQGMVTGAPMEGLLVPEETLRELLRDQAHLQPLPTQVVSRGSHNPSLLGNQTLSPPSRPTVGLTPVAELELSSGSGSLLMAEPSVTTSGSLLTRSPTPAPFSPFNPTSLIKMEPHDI
Chain of ELF1 (P32519 whole entry): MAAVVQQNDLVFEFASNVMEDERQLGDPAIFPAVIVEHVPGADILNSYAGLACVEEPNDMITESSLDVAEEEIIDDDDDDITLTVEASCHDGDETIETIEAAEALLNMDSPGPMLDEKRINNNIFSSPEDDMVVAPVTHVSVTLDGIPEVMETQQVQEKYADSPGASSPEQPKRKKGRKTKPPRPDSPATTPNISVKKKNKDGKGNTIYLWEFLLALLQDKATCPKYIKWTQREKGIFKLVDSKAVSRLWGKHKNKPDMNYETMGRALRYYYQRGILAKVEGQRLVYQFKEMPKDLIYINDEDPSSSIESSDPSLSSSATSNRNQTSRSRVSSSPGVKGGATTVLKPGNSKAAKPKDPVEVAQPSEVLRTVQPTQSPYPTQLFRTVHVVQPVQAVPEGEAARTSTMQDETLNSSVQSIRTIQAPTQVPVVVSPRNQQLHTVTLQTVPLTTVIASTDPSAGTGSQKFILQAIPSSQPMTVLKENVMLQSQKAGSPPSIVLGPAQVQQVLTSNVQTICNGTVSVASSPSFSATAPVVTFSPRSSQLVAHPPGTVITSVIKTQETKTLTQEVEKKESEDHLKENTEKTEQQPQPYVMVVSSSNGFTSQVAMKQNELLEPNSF
Chain of ETV5 (P41161 whole entry): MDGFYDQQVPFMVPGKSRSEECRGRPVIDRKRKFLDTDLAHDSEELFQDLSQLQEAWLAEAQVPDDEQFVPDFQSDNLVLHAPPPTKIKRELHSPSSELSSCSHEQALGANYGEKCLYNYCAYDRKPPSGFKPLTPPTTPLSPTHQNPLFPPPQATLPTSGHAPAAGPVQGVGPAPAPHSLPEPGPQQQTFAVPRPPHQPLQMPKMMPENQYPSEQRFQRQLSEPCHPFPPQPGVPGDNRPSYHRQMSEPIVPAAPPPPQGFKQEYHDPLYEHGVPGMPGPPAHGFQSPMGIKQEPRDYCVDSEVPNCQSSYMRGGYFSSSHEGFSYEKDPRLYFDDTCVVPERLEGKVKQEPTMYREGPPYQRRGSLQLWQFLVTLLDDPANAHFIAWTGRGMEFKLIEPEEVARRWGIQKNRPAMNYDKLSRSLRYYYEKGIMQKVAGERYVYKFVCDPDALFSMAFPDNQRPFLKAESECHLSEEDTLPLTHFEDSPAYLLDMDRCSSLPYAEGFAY

On to ATTCCA, for which the binding signal with FLI1 was 1.17 fold enrichment (6-mer frequency, TF over GST control); with ELK1, 1.1 fold enrichment (6-mer frequency, TF over GST control); in the assay with GABPA, 1.16 fold enrichment (6-mer frequency, TF over GST control); with ERG, 1.14 fold enrichment (6-mer frequency, TF over GST control); in the assay with ELF1 it was 1.22 fold enrichment (6-mer frequency, TF over GST control); with EHF, 1.13 fold enrichment (6-mer frequency, TF over GST control). Also, the binding signal is 1.16 fold enrichment (6-mer frequency, TF over GST control) with SPI1; 1.1 fold enrichment (6-mer frequency, TF over GST control) in the assay with SPIB; 1.25 fold enrichment (6-mer frequency, TF over GST control) with ELK3; 1.07 fold enrichment (6-mer frequency, TF over GST control) in the assay with FEV; 1.18 fold enrichment (6-mer frequency, TF over GST control) in the assay with ETV5; 2.28 fold enrichment (6-mer frequency, TF over GST control) in the assay with HSF1. Also, the binding signal with SPIC was 1.14 fold enrichment (6-mer frequency, TF over GST control); with ELF4 it was 1.25 fold enrichment (6-mer frequency, TF over GST control); with ELK4, 1.19 fold enrichment (6-mer frequency, TF over GST control); in the assay with ETV2, 1.25 fold enrichment (6-mer frequency, TF over GST control); with ELF3 it was 1.04 fold enrichment (6-mer frequency, TF over GST control); with CRX it was 1.58 fold enrichment (6-mer frequency, TF over GST control). For the same sequence, the binding signal with ETV1 was 1.11 fold enrichment (6-mer frequency, TF over GST control).
